Compound activity as filed in PubChem.
Shown is part of a subset that was picked to be rich in hits.
p53null 39C kill: qHTS Screen for Compounds that Selectively Target Cancer Cells with p53 Mutations: Cytotoxicity of p53 Null Cells at the Nonpermissive Temperature. H1299 p53-null (neo) cells, 39C, ATPlite viability, 24 h. Potency, µM (highest dose often 46.1 µM), inactives show at the highest dose activity, negative = cell killing, actives largely listed as cytotoxic. 55,000 compounds, 0.97% hits. AID 904, 2007;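 note: 0% = DMSO only and -100% = full killing by 100 µM tamoxifen; nearly all actives have a fitted effect of over 50% in size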
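Concentration-response (up to 46 uM) was run for 24 h at the nonpermissive 39C on H1299-p53A138V or H1299-neo cells. ATP content was measured with ATPlite luminescence. AC50 values were Hill-modeled after normalizing between DMSO and 100 uM tamoxifen killing.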
GALC G270D up: A Novel Cell-Based Assay to Identify Small Molecules for B -Galactocerebrosidase; P54803; 145M-Twi-hGALC-G270D cells (Twitcher mouse brain line with human GALC G270D), HMU-beta-Gal fluorescence, 48 h; Potency, µM (highest dose often 57.5 µM), actives largely listed as activators; 45,000 compounds, 0.1% hits; note: 0% is about no effect; nearly all actives have a fitted effect of over 65% in size
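Mutant human GALC (G270D), stably expressed in a Twitcher mouse brain cell line lacking endogenous GALC, is measured in live-treated cells via 6-hexadecanoylamino-4-methylumbelliferyl-β-galactoside hydrolysis (0.1 mM final, pH 5.2) with fluorescent detection.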
NTMT1 inh: Primary qHTS for Inhibitors of N-terminal methyltransferase 1 (NTMT1): MTaseGlo Assay | Potency, µM (doses to about 114 µM), for inactives: at the top dose activity change, negative = inhibition, actives largely listed as inhibitors | N-terminal Xaa-Pro-Lys N-methyltransferase 1 (Homo sapiens), Q9BV86 | NTMT1 MTase-Glo SAH luminescence, purified enzyme | AID 1645870, 2021 | 59,000 compounds, 2.5% hits;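 note: plate controls were DMSO vehicle for no effect and no enzyme for full effect; nearly all actives have a fitted effect of over 65% in size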
Target sequence (Q9BV86 whole entry, looked up): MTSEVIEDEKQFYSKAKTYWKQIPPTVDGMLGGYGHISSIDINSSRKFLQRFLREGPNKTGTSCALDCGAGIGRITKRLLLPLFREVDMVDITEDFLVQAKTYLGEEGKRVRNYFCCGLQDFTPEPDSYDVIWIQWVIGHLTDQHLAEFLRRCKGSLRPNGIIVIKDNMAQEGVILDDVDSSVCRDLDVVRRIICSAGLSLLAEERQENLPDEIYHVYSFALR
FH mod: Identification of activators of human fumarate hydratase by quantitative high-throughput screening | Fumarate hydratase, mitochondrial (Homo sapiens), P07954 | FH coupled MDH/diaphorase resazurin fluorescence, 15 min | Potency, µM (doses to about 79.9 µM), without a hit: top-dose activity change, negative = inhibition, actives largely listed as inhibitors | 54,000 compounds, 0.22% hits | AID 1347055, 2019; note: % is set by controls: 0 for no effect and ±100 for the full control effect; the screen sought activators but most active calls are inhibition curves; nearly all actives have a fitted effect of over 45% in size
Target sequence (P07954 whole entry, looked up): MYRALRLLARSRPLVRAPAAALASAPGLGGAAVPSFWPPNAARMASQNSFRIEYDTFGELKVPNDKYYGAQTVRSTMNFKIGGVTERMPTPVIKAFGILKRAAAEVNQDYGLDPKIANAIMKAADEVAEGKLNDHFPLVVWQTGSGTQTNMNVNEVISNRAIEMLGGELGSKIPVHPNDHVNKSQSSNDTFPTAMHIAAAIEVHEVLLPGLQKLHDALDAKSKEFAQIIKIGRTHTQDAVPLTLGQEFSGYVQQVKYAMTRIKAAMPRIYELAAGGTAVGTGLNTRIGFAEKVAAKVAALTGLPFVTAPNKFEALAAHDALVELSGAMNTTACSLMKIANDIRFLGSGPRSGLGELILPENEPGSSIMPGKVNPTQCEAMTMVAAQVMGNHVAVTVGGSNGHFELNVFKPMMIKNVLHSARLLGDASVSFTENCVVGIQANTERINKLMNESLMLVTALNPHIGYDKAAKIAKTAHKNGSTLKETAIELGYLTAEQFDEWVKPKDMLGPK
p53null 32C kill: qHTS Screen for Compounds that Selectively Target Cancer Cells with p53 Mutations: Cytotoxicity of p53 Null Cells at the Permissive Temperature. H1299-neo p53 null cells, ATP luminescence, 24 h, 32C. Potency, µM (top dose mostly 46.1 µM), for inactives: at the highest dose activity change, negative = cytotoxicity, actives largely listed as cytotoxic. 55,000 compounds, 0.62% hits. AID 903, 2007;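 note: 0% = DMSO only and -100% = full killing by 100 µM tamoxifen; nearly all actives have a fitted effect of over 55% in size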
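H1299-neo (p53-null) cells, 600/well, were pre-incubated overnight at 37C, then exposed to compounds at up to 46 uM for 24 hr at 32C. Viability was measured as ATP content by luminescence, and AC50 values came from Hill fits.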
Active calls of the source: *; ! = not active in a repeat; [ ] = another dose, or the depositor's remark. Calls come from the whole dose curve; as a rule, active = well fitted curve in the direction sought with a large enough effect; inconclusive = small, poorly fitted or top-dose-only effect, or another doubt; inactive = no such curve, though single readings can be large; an effect the other way counts as inactive or inconclusive. Potency is the fitted concentration of half-maximal effect.

Results for C=C1C2CCC3CC2(CC(O)C2(O)C1CC(OC1OC(CO)C(O)C(O)C1O)C2(C)C)CC3(C)O (configuration not stated) ?
NTMT1 inh: -2%[29.8 µM]; FH mod: -1%[53.3 µM]

Results for Cc1ccc(CS(=O)(=O)c2ncc(Cl)c(C(=O)Nc3nc4ccc(C)cc4s3)n2)cc1 ?
p53null 39C kill: -14%; GALC G270D up: inactive; NTMT1 inh: 12%; FH mod: 9%; p53null 32C kill: -20%

How did CCc1ccccc1NC(=O)Cn1nc(C(F)(F)F)c2c1CCC2 do in these assays?
p53null 39C kill: -9%; GALC G270D up: inactive; NTMT1 inh: -2%; FH mod: 2%; p53null 32C kill: -2%

What do the screens show for `CCc1cccc(-n2nnc(-c3nsc(NC(=O)c4cccs4)n3)c2C)c1`?
p53null 39C kill: 10µM*; GALC G270D up: inactive; NTMT1 inh: 0%; FH mod: 24%; p53null 32C kill: -5%

How did COc1ccc(-c2nc(SCC(=O)Nc3cccc(C(C)=O)c3)n[nH]2)cc1 do in these assays?
p53null 39C kill: 25µM*; GALC G270D up: inactive; NTMT1 inh: -12%; FH mod: inconclusive; p53null 32C kill: inconclusive

Results for Oc1ccc(Nc2nc(-c3ccncc3)nc3ccccc23)cc1F ?
NTMT1 inh: -19%

Results for O=C1CCCC2=C1C(c1ccncc1Br)N=C(Nc1nc3ccccc3o1)N2 (configuration not stated) ?
NTMT1 inh: -9%; FH mod: -7%

What do the screens show for `COc1cc2cc(CNc3ccccc3)c(=O)n(CC(=O)Nc3cc(C)cc(C)c3)c2cc1OC`?
p53null 39C kill: 29%; GALC G270D up: 40µM*; NTMT1 inh: -25%; FH mod: -18%; p53null 32C kill: -1%

Results for CC(=O)NC1=C(NC2CCS(=O)(=O)C2)C(=O)c2ccccc2C1=O (configuration not stated) ?
p53null 39C kill: inconclusive; p53null 32C kill: 11µM*

How did CCCCOc1ccccc1C(=O)Nc1onc2c1CCCC2 do in these assays?
p53null 39C kill: 28%; GALC G270D up: inactive; NTMT1 inh: -29%; FH mod: -35%; p53null 32C kill: 5%

Results for COc1ccc(NC(=O)CCc2c(C)nn(-c3ccc(N4CCCCC4)nn3)c2C)cc1Cl ?
p53null 39C kill: inconclusive; p53null 32C kill: 10µM*

Results for CC1=C(/C=C/C(C)=C/C=C/C(C)=C/C(=O)O)C(C)(C)CCC1 ?
GALC G270D up: inactive; NTMT1 inh: 79µM*!; FH mod: inconclusive

What do the screens show for `O=C(NCc1ccccc1)c1ccc(NC(=O)N2CCSc3ncccc32)cc1`?
p53null 39C kill: 4%; GALC G270D up: inactive; NTMT1 inh: 89µM*; FH mod: -7%; p53null 32C kill: -5%

Results for CN(c1ccccc1)S(=O)(=O)c1ccc(NC(=O)c2nc(S(C)(=O)=O)ncc2Cl)cc1 ?
p53null 39C kill: inconclusive; GALC G270D up: inactive; NTMT1 inh: -22%; FH mod: inconclusive; p53null 32C kill: 22µM*

How did COC(=O)c1cc(C)nc2c1c(=O)nc(SCc1c(C)cc(C)cc1C)n2C1CC1 do in these assays?
p53null 39C kill: 13µM*; GALC G270D up: inactive; NTMT1 inh: -9%; FH mod: inconclusive; p53null 32C kill: 41%

What do the screens show for `CCCOc1ccccc1C(=O)Nc1nc2c(s1)CCCC2`?
p53null 39C kill: -17%; GALC G270D up: inactive; NTMT1 inh: 79µM*; FH mod: -15%; p53null 32C kill: -8%

What do the screens show for `Nc1ncnc2c1c(-c1cccc(OCc3ccccc3)c1)cn2C1CC(CN2CCC2)C1` (configuration not stated)?
NTMT1 inh: 10µM*!; FH mod: -16%

Results for CCCCOCc1cc(CN2CCN(c3cccc(Cl)c3)CC2)c(O)c2ncccc12 ?
p53null 39C kill: -7%; GALC G270D up: inactive; NTMT1 inh: 14%; FH mod: 11%; p53null 32C kill: 7%

What do the screens show for `CC[C@H]1OC(=O)[C@H](C)[C@@H](O[C@H]2C[C@@](C)(OC)[C@@H](O)[C@H](C)O2)[C@H](C)[C@@H](O[C@@H]2O[C@H](C)C[C@H](N(C)C)[C@H]2O)[C@](C)(O)C[C@@H](C)/C(=N/OCOCCOC)[C@H](C)[C@@H](O)[C@]1(C)O`?
NTMT1 inh: 13%[57.5 µM]; FH mod: 8%

Results for Cc1ccc(-c2nc3nc(C)cc(N4CCN(c5cccc(C)c5)C(C)C4)n3n2)cc1 (configuration not stated) ?
p53null 39C kill: 20µM*; GALC G270D up: inactive; NTMT1 inh: -2%; FH mod: inconclusive; p53null 32C kill: 2%

How did COc1ccc(NC(=O)CSc2n[nH]c(-c3ccccc3)n2)cc1Cl do in these assays?
p53null 39C kill: -6%; GALC G270D up: inactive; NTMT1 inh: -19%; FH mod: inconclusive; p53null 32C kill: 7%

What do the screens show for `Fc1ccc(-c2ccc(Nc3nc(-c4ccncc4)nc4ccccc34)cc2F)cc1`?
NTMT1 inh: -19%

How did COc1cc(NC(=O)CCc2c(C)nn(-c3ccc(N4CCCCC4)nn3)c2C)cc(OC)c1OC do in these assays?
p53null 39C kill: -29%; p53null 32C kill: -25%

How did COc1ccc(-c2cc(C(=O)Oc3ccc(Br)cc3)c3ccccc3n2)cc1 do in these assays?
p53null 39C kill: 13µM*; GALC G270D up: inactive; NTMT1 inh: -4%; FH mod: -13%; p53null 32C kill: inconclusive

Results for CCCCCCNC(=O)CCc1c(C)nc2nc(-c3cc(OC)cc(OC)c3)nn2c1C ?
p53null 39C kill: -23%; GALC G270D up: inactive; NTMT1 inh: 89µM*; FH mod: -6%; p53null 32C kill: -5%

What do the screens show for `O=C(NOCC(O)CO)c1ccc(F)c(F)c1Nc1ccc(I)cc1F` (configuration not stated)?
NTMT1 inh: -3%[57.5 µM]; FH mod: 0%

What do the screens show for `CCS(=O)(=O)N1CCc2cc(C(=O)Nc3ccc(Br)cc3F)ccc21`?
p53null 39C kill: -6%; GALC G270D up: inactive; NTMT1 inh: 89µM*; FH mod: -6%; p53null 32C kill: -9%

How did CCc1cccc(NC(=O)CCc2c(C)nc3c(c2C)c(=O)n(C)c(=O)n3C)c1 do in these assays?
p53null 39C kill: -23%; GALC G270D up: inactive; NTMT1 inh: 89µM*; FH mod: -4%; p53null 32C kill: 5%

Results for O=C(NC1Cc2ccccc2N(C[C@@H](O)CO)C1=O)c1cc2cc(Cl)sc2[nH]1 (some centres not stated) ?
NTMT1 inh: -6%[57.5 µM]; FH mod: 2%

Results for C=C1CCCC2(C)CC3(OC)OC(=O)C(C)=C3CC12 (configuration not stated) ?
NTMT1 inh: 14%[57.5 µM]; FH mod: 0%

Results for Cc1ccc(-n2ncc3c(NC4CCCC4)ncnc32)cc1 ?
p53null 39C kill: inconclusive; GALC G270D up: inactive; NTMT1 inh: -12%; FH mod: 1%; p53null 32C kill: 7.9µM*

Results for Cc1cc(N[S+](=O)([O-])c2ccc(NC(=O)Cc3ccc(F)c(F)c3)cc2)no1 ?
NTMT1 inh: 19%
